# Assay results as given in the supplement of paper PMC10849652.
# The full data set covers some 8,800 targets. This sample favours those with a hit. About 0.5% of all pairs of compound and target were hits. Values without a mark were called inactive.
# Key:
# Experiment in all cases: log2 fold change, soluble protein after heating vs DMSO (PISA); higher = thermal stabilisation; K562 lysate, 10 uM; active = over 0.2 and 3.5 SD of the protein, either way, in both replicates (recomputed)
# [1] = compound: CC(C)(C)Cn1c(N)nc2ccc(-c3[nH]c(C(C)(C)C)nc3-c3ccc(F)cc3)nc21 [ralimetinib]
# Outline: (§1)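 Values give the log-two fold change in thermal stability against solvent controls, from duplicates. Crude K562 extract at 1 mg/mL protein, made by dounce homogenisation in PBS pH 7.4 with 1 mM MgCl2, was treated with 10 μM compound for 30 min. After 3 min heating across 48°C-58°C, aliquots were pooled, adjusted to 0.5% NP-40 at 4°C and centrifuged at 21,000xg for 90 min. The supernatant was measured by TMTpro 16plex LC-MS/MS with channel sums equalised.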
# [2] = compound: CC(C)(O)CC(=O)NCCn1ccc2ncnc(Nc3ccc(Oc4cccc(C(F)(F)F)c4)c(Cl)c3)c21
# Outline: as §1
# [3] = compound: CC(C)C1=C2N=C(C=C(N2N=C1)NCC3=CC=CC=C3)NCCCCCCN
# Outline: as §1
# [4] = compound: CC1=C(C(CC(=O)N1)C2=CC=C(C=C2)C(F)(F)F)C(=O)NC3=C(C=C4C(=C3)C=NN4)F
# Outline: as §1
# [5] = compound: CC1=C(C2=C(C=C1)C(=O)C3=CC=CC=C3N2CCCN)C
# Outline: as §1
# [6] = compound: CC1=C(C=C(C=C1)NC(=O)C2=CC(=CC=C2)C(C)(C)C#N)NC3=CC4=C(C=C3)N=CN(C4=O)C
# Outline: as §1
# [7] = compound: CC1=C(C=C(C=C1)NC(=O)C2=CC(=CC=C2)N(C)C)NC(=O)C3=CC=C(C=C3)O
# Outline: as §1
# [8] = compound: CC[C@@H]1C(=O)N(C)c2cnc(Nc3ccc(C(=O)NC4CCN(C)CC4)cc3OC)nc2N1C1CCCC1
# Outline: as §1
# [9] = compound: CCn1c(C(=O)N(C2CC2)C2CC2)cc2c3c(ncn3C)c(Nc3cc(C)n(C)n3)nc21
# Outline: as §1
# [10] = compound: CCn1cc(-c2ccnc3[nH]c(-c4cccc(CN(C)C)c4)cc23)c(-c2ccc(NC(=O)N(C)C)cc2)n1
# Outline: as §1
# [11] = compound: CN1CCC(CNc2ccc3ncc(-c4cccc(OC(F)(F)F)c4)n3n2)CC1
# Outline: as §1
# [12] = compound: CN1CCN(CCOc2cc(OC3CCOCC3)c3c(Nc4c(Cl)ccc5c4OCO5)ncnc3c2)CC1 [saracatinib]
# Outline: as §1
# [13] = compound: CN1CCN(c2nc(C3=C(c4c[nH]c5ccccc45)C(=O)NC3=O)c3ccccc3n2)CC1 [sotrastaurin]
# Outline: as §1
# [14] = compound: C=CC(=O)N1CCC[C@@H](n2nc(-c3ccc(Oc4ccccc4)cc3)c3c(N)ncnc32)C1 [ibrutinib]
# Outline: as §1
# [15] = compound: CCN(CCCOc1ccc2c(Nc3cc(CC(=O)Nc4cccc(F)c4)[nH]n3)ncnc2c1)CCOP(=O)(O)O [barasertib]
# Outline: as §1
# [16] = compound: CCCS(=O)(=O)Nc1ccc(F)c(C(=O)c2c[nH]c3ncc(-c4ccc(Cl)cc4)cc23)c1F [vemurafenib]
# Outline: as §1
# [17] = compound: CC(=O)c1cnc2ccc(-c3cc(Cl)c(O)c(Cl)c3)nc2c1N[C@H]1CC[C@H](CN(C)C)CC1
# Outline: as §1
# [18] = compound: CC1=CC=C(C=C1)SC2=C3C=C(SC3=CN=C2)C(=O)N
# Outline: as §1
# [19] = compound: CCCS(=O)(=O)Nc1ccc(F)c(C(=O)c2c[nH]c3ncc(Cl)cc23)c1F
# Outline: as §1
# [20] = compound: CC[C@@H]1C(=O)N(C)c2cnc(Nc3ccc(C(=O)N[C@H]4CC[C@H](N5CCN(CC6CC6)CC5)CC4)cc3OC)nc2N1C(C)C [volasertib]
# Outline: as §1
# Chain of UniProt Q9BTT0 (Q9BTT0 whole entry, looked up): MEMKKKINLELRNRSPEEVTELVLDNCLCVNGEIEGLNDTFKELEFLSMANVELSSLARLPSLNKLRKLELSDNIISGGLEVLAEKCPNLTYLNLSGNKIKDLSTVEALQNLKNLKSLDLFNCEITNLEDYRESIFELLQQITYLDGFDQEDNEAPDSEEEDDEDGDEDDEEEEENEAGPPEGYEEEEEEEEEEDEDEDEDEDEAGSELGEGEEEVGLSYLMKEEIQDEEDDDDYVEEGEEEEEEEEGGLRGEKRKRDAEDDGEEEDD
# Chain of UniProt Q9P1F3 (Q9P1F3 whole entry, looked up): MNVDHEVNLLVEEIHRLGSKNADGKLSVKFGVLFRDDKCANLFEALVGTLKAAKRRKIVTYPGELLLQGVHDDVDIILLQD
# Chain of UniProt Q9BXX3 (Q9BXX3 whole entry, looked up): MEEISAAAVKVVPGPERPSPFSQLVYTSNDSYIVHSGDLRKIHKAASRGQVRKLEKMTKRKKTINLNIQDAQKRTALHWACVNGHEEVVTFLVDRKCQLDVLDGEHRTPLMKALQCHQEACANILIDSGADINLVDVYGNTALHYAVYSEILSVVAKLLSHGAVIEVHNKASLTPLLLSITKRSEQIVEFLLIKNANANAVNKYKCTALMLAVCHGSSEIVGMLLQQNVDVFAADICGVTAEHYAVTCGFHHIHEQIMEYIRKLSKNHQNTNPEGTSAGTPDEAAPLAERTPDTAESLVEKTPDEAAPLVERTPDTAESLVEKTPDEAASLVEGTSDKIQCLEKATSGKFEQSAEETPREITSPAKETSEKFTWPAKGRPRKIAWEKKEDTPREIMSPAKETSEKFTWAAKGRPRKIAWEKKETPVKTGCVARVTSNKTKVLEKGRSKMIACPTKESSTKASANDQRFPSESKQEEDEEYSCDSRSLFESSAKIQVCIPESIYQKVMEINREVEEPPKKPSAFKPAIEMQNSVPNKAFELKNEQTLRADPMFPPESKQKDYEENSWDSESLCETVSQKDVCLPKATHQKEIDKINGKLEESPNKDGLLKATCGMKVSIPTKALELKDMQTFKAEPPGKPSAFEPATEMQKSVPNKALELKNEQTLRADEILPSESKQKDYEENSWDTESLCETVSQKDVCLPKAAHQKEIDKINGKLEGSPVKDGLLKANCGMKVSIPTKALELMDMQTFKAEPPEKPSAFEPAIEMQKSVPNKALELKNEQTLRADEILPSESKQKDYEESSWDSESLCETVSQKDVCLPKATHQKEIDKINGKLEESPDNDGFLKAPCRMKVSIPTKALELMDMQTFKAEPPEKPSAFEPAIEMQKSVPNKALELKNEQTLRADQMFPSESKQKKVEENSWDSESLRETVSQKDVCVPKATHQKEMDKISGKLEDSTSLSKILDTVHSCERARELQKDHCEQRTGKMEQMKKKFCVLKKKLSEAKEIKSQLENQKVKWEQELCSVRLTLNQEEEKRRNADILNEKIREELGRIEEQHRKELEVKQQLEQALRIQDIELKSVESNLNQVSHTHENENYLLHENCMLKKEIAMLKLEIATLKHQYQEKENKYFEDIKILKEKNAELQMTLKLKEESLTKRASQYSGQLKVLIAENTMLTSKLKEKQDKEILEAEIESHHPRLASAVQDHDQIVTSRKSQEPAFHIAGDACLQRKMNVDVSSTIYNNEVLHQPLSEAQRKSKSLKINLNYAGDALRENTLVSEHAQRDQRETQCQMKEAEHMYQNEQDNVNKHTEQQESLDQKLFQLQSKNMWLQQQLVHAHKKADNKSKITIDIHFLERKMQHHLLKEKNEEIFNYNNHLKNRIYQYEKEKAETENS
# Chain of UniProt Q9BT30 (Q9BT30 whole entry, looked up): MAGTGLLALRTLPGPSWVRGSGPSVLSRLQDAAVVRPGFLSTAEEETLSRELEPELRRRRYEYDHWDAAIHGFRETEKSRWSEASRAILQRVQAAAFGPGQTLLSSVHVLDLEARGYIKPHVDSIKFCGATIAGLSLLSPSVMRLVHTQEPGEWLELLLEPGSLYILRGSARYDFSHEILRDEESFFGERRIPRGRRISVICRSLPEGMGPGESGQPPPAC
# Chain of UniProt Q8N8A2 (Q8N8A2 whole entry, looked up): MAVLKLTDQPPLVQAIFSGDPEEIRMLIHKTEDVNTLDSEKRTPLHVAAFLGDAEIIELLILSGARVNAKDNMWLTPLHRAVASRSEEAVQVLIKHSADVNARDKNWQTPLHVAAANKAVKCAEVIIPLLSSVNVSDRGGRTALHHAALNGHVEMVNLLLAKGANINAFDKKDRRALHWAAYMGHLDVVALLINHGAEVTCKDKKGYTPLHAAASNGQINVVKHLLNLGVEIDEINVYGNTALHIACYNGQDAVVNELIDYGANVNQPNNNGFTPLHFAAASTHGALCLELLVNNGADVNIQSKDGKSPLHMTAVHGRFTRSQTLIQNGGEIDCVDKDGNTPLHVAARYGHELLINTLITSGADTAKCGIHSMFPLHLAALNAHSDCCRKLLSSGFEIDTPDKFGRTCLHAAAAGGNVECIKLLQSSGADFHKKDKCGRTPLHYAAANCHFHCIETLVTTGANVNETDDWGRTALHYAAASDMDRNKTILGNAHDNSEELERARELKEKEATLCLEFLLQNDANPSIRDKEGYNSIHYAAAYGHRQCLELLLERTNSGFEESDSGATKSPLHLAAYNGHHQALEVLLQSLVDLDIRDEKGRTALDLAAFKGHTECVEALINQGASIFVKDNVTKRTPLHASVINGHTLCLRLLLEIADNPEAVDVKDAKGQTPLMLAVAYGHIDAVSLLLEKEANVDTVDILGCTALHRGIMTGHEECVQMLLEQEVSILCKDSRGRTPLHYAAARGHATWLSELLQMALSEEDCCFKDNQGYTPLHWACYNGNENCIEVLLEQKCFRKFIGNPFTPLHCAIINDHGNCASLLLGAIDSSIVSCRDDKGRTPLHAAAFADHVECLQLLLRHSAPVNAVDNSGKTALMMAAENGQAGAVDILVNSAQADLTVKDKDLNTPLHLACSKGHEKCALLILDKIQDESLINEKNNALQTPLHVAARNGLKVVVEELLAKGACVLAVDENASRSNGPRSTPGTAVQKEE
# Chain of UniProt Q8IZP0 (Q8IZP0 whole entry, looked up): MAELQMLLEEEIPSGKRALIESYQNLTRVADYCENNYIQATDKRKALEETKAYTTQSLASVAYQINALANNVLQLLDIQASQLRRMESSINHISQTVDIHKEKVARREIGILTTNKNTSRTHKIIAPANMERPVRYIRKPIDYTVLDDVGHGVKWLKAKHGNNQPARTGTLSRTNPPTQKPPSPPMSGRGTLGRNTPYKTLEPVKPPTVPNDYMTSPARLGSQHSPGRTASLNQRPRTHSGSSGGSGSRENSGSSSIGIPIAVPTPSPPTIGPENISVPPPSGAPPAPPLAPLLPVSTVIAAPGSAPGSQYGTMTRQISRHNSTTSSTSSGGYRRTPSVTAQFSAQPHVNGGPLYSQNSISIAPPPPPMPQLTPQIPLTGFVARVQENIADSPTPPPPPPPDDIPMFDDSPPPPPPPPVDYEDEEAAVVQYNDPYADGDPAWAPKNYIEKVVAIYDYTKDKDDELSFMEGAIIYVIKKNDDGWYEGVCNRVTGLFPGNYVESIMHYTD
# Chain of UniProt O15120 (O15120 whole entry, looked up): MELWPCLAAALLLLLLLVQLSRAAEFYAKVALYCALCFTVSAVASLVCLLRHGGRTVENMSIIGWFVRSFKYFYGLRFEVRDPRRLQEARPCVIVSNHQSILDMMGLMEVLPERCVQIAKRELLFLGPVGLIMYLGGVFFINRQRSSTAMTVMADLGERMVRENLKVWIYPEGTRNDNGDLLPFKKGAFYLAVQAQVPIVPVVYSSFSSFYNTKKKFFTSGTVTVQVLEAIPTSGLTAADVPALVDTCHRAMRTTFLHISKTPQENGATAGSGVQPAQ
# Chain of UniProt Q2VPB7 (Q2VPB7 whole entry, looked up): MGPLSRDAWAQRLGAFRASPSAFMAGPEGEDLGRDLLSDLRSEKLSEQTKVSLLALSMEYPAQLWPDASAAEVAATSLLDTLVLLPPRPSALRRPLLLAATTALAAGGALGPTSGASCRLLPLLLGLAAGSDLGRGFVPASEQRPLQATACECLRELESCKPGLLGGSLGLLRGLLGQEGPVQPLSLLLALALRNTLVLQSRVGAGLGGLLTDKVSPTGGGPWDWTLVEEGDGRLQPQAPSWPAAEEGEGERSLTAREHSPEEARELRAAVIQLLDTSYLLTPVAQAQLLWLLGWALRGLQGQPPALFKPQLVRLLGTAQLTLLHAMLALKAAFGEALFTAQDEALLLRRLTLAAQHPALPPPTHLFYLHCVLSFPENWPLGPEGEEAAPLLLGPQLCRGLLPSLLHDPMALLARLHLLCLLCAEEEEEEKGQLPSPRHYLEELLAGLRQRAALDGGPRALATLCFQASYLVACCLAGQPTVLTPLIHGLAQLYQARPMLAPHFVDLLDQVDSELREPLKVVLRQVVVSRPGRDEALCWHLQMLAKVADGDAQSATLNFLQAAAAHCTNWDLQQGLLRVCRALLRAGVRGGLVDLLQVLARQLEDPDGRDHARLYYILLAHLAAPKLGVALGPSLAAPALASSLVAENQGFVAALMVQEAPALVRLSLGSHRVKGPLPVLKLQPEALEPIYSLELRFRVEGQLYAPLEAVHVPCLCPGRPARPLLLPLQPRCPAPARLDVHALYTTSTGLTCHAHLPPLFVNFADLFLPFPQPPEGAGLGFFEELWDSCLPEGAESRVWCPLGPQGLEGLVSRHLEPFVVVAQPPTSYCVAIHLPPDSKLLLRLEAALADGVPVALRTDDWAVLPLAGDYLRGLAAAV
# Chain of UniProt Q9BQI0 (Q9BQI0 whole entry, looked up): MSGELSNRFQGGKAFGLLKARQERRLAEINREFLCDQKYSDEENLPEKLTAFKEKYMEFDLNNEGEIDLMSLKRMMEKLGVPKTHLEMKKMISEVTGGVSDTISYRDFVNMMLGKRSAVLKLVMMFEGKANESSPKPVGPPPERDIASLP
Target,log2 fold change [1],log2 fold change [2],log2 fold change [3],log2 fold change [4],log2 fold change [5],log2 fold change [6],log2 fold change [7],log2 fold change [8],log2 fold change [9],log2 fold change [10],log2 fold change [11],log2 fold change [12],log2 fold change [13],log2 fold change [14],log2 fold change [15],log2 fold change [16],log2 fold change [17],log2 fold change [18],log2 fold change [19],log2 fold change [20]
ALKBH7 (UniProt Q9BT30),0.116,0.09,-0.085,0.256,-0.012,0.077,0.019,-0.031,0.072,0.233,-0.2,-0.012,-0.016,,,,,,,
ACVR1 (UniProt Q04771),,,,-0.152,-0.02,,,,,-0.244,0.815 (active),,,-0.047,-0.115,,,,,
ANKRD40 (UniProt Q6AI12),0.062,0.05,0.051,0.027,-0.231,0.075,0.087,-0.118,-0.066,0.094,-0.075,-0.101,0.012,0.008,-0.091,0.501,,,,
ABI1 isoform 6 (UniProt Q8IZP0),,,,,,,,0.248,,,,,,,,,-0.034,-0.028,-0.219,0.026
ANKRD30A (UniProt Q9BXX3),0.014,0.088,,0.007,0.038,-0.088,0.077,-0.102,0.152,0.262,0.891,0.072,0.032,-0.01,0.087,,0.77,-0.177,0.111,-0.08
AIMP2 isoform 2 (UniProt Q13155),0.061,-0.036,,,,0.089,0.023,,-0.027,,,,0.014,-0.28,0.038,,0.064,0,-0.134,0.047
"ADK, A0A5F9ZH76",,,,-0.156,,,,,,,,,,0.168,-0.019,,0.005,0,-0.174,0.167
ANXA2 (UniProt H0YL33),-0.076,0.129,-0.353,0.033,0.025,-0.211,0.005,,0.012,0.643 (active),-0.416,0.088,0.214,0.235,0.37,,-0.167,-0.144,0.012,0.136
ARHGEF2 (UniProt V9GYF0),-0.041,-0.126,,-0.055,-0.011,,0.008,0.022,0.11,,,-0.114,,,,-0.013,0.02,-0.07,0.05,-0.022
ABCC5 (UniProt O15440),-0.216,-0.145,-0.015,,-0.094,0.019,0.187,-0.067,0.145,-0.137,-0.022,0.013,0.018,-0.109,-0.034,-0.603 (active),0.012,-0.019,-0.001,-0.136
AIF1L (UniProt Q9BQI0),0.029,-0.003,-0.105,-0.012,0.159,-0.014,-0.005,-0.101,0.091,0.153,-0.117,0.13,0.115,0.169,0.009,,0.032,-0.013,0.049,-0.086
ABRACL (UniProt Q9P1F3),,,0.001,-0.112,0.142,0.051,,,,0.156,0.053,0.134,0,0.109,0.06,,-0.179,0.015,-0.074,-0.001
ANKRD44 isoform 2 (UniProt Q8N8A2),,,-0.026,0.075,,,,-0.308,,-1.9 (active),0.616,,,-0.131,0.058,0.056,0.067,-0.029,0.019,0.054
ADD1 isoform 4 (UniProt P35611),-0.104,-0.356,0.056,,0.004,,0.017,0.164,-0.345,-0.61,0.397,0.083,,0.214,-0.089,0.061,0.003,-0.341,-0.003,0.061
AP5B1 (UniProt Q2VPB7),-0.04,-0.072,0.011,0.021,-0.067,-0.08,0.036,0.066,0.001,0.002,0.045,-0.014,-0.062,0.112,0.035,,-0.037,-0.006,0.062,0.011
AGPAT2 (UniProt O15120),0.1,-0.071,0.046,0.03,,-0.064,0.013,0.108,0.002,-0.034,0.023,,0,,,0.33 (active),,,,
ARL13B (UniProt Q3SXY8),0.058,-0.032,0.081,,-0.002,0.047,-0.068,,-0.043,0.325,-0.246,0.007,0.117,-0.001,-0.041,-0.075,-0.033,0.077,-0.039,0.065
ANKRD30B (UniProt Q9BXX2),-0.007,-0.16,0.038,-0.098,-0.064,,0.024,0.012,-0.055,-0.755 (active),0.281,0.04,,-0.063,0.047,0.136,-0.086,-0.167,0.024,0.003
ANP32E isoform 3 (UniProt Q9BTT0),,,,,,,,-0.026,,-0.724 (active),0.468,,,-0.065,-0.086,0.034,,,,
ADAM17 (UniProt P78536),-0.012,-0.032,-0.056,0.16,-0.029,-0.013,-0.027,-0.151,-0.027,0.065,0.001,-0.011,0.002,0.037,-0.184,0.071,,,,
